According to PubChem BioAssay AID990 (National Center for Advancing Translational Sciences (NCATS), 2007):
The source made the active and inactive calls.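 Rule for the calls: active = compound that made reporter-free parental cells show up as glowing objects under laser imaging, so likely a fluorescent false positive; inactive = the rest.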

Test: Parental Cell Counter Screen Assay for Epigenetic Modulators
Details: parental c127i cells, compound fluorescence imaging, 30 h
Description: NIH Molecular Libraries Screening Centers Network [MLSCN] NIH Chemical Genomics Center [NCGC] MLSCN Grant: 1 X01 MH079860-01 Assay Provider: Elisabeth D. Martinez, University of Texas SW Medical Center NCGC Assay Overview: This assay is a counter screen for the Locus Derepression (LDR) assay (PubChem AID 597). The LDR assay detects the derepression of a GFP reporter that is stably integrated in a region of the genome of murine c127i mammary cells that is presumably silenced. Compounds that cause derepression of the locus to express GFP are identified by enumerating GFP positive cells using a laser-scanning microplate cytometer. […] Compounds active in the parental c127i cells are likely fluorescent.
NCGC Assay Protocol Summary: Two hundred and fifty cells in 5 uL per well were dispensed into black, clear-bottom 1536-well plates. Twenty-three nL compound was transferred to the assay plate and cells were incubated 30 hours at 37 C. Medium was removed, cells were washed two times with PBS, and fluorescent cells were enumerated as objects between the sizes of 20 to 120 um width and depth using a laser-scanning microplate imager (Acumen Explorer Ex3, TTP Labtech).

| Compound | outcome |
| --- | --- |
| CCOCc1ccc(O)c2ncccc12 | inactive |
| COc1ccc(C)cc1N=Nc1ccc(O)c2ncccc12 | inactive |
| CCNc1nc(NCC)nc(-n2cc(C(=O)c3cc(Cl)ccc3O)cn2)n1 | inactive |
| Cc1cc(C)n(-c2nc(NC(C)C)nc(NC(C)C)n2)n1 | inactive |
| Cc1cc(C)n(-c2nc(N(C)C)nc(N(C)C)n2)n1 | inactive |
| Cc1cc(C)n(-c2nc(NC(C)(C)C)nc(NC(C)(C)C)n2)n1 | inactive |
| Oc1c(C(Nc2ccccc2C(F)(F)F)c2ccccn2)ccc2cccnc12 (configuration not stated) | inactive |
